The assay deals with HL-60(TB) leukemia. As to the kind of experiment: NCI-60 one-dose screen, 48 h (100 = growth as untreated, 0 = no growth, -100 = all killed).

This is part of a sample that, as a whole, favours compounds with a hit. Of some 83,000 tested, about 20% had one in any assay.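 The test compound was applied at a single concentration to cells in 96-well plates for 48 hours, and percent growth was recorded.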 Unmarked numbers belong to inactive results. Activity calls are given as the source filed them. Rule for the calls: active = growth percent below 10; inactive = the rest.

Take `CN(C)CCNc1ncc(F)c(-c2cnc3cc(-c4cnn(C)c4)ccn23)n1`: the growth (0.005 µM) was 101%.
Take `CC(=O)O[C@H]1C(=O)[C@@]2(C)[C@H]([C@H](OC(=O)c3ccccc3)[C@]3(O)C[C@H](OC(=O)[C@H](O)[C@@H](NC(=O)c4ccccc4)c4ccccc4)C(C)=C1C3(C)C)[C@]1(OC(C)=O)CO[C@@H]1C[C@@H]2O`: the growth is -8.36% (active) (0.01 µM) and -42.4% (active) (5 µM).
Consider `CCCCCCCCCCCCCCCc1ccc(Cl)c(O)c1Cl` (tested in a mixture with another compound), for which, under “0.25 µM”, the growth was 18.3%.
For `CNC(=O)c1cc(Oc2ccc(CC(=O)Nc3cc(C(C)(C)C)nn3C)cc2)ccn1`, the growth (1 µM) is 85.3%.
For `CC/C(=C(\c1ccccc1)c1ccc(OCCN(C)C)cc1)c1ccccc1`, the growth (12.5 µM) is -57.1% (active).
`O=c1[nH]cc(F)c(=O)[nH]1`: where the note is “25 µM”, the growth is 47.9%.

The values above are taken from PubChem BioAssay (NCI).
